Measurements as given in PubChem BioAssay.
The source made the active and inactive calls.

Columns and labels:
[1] = optical density shifts of acrAB sulA E. coli – strain DRC41, OD650, 48 h, E. coli filamentation inducer project, primary screen (AID 1152); conditions: higher = more signal, called active from +8 up or from −8 down;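 further: E. coli MC1000 strain DRC41 lacking acrAB efflux pump and sulA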
[2] = probe aLefty1 binding on compound microarray – biochemical, small-molecule microarray, 635/667 nm fluorescence, primary screen (AID 1153); conditions: higher = more signal;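 further: score merges spot fluorescence with signal-to-noise ratio from the scanned slide images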
[3] = plasmodial surface anion channel blockers, osmotic lysis – cell-based, P. falciparum Indochina, OD700, 1 h, primary screen (AID 1154); conditions: P. falciparum Indochina infected RBC osmotic lysis, higher = more signal, called active from +8 up or from −8 down
[4] = plasmodial surface anion channel blockers, osmotic lysis – cell-based, P. falciparum Indochina, OD700, 2 h, primary screen (AID 1155);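 further: lysis reports solute entry through the parasite surface anion channel PSAC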; conditions: P. falciparum Indochina infected erythrocytes, higher = more signal, called active from +8 up or from −8 down
[5] = changes in parasitized red cell lysis, either direction – P. falciparum Indochina, OD700, 3 h, PSAC antagonist project, primary screen (AID 1156); conditions: P. falciparum-infected erythrocytes, osmotic lysis, higher = more signal, called active from +8 up or from −8 down
[6] = plasmodial surface anion channel blockers, osmotic lysis – cell-based, P. falciparum Indochina, OD700, 18 h, primary screen (AID 1157); conditions: P. falciparum Indochina infected erythrocytes, osmotic lysis OD700, 18 h; higher = more signal, called active from +8 up or from −8 down
[7] = S6 kinase pathway phospho-S6 level changes – cell-based, A549, cytoblot, luminescence, serum-stimulated, primary screen (AID 1158); conditions: 5 h, higher = more signal;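 further: serum-stimulated A549 lung adenocarcinoma cells; signal is phosphorylated S6 detected by cytoblot immunostaining with HRP secondary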
[8] = biological target: NADPH oxidase 2 (Homo sapiens) (UniProt P04839); test: compounds shifting NOX2 Amplex Red fluorescence – cell-based, HEK293-NOX2, PMA-stimulated, NOX inhibitor project, primary screen (AID 1159); conditions: 45 min, higher = more signal, called active from +8 up or from −8 down; further: test concentration not given here
NADPH oxidase 2 (Homo sapiens), sequence (P04839 whole entry, looked up): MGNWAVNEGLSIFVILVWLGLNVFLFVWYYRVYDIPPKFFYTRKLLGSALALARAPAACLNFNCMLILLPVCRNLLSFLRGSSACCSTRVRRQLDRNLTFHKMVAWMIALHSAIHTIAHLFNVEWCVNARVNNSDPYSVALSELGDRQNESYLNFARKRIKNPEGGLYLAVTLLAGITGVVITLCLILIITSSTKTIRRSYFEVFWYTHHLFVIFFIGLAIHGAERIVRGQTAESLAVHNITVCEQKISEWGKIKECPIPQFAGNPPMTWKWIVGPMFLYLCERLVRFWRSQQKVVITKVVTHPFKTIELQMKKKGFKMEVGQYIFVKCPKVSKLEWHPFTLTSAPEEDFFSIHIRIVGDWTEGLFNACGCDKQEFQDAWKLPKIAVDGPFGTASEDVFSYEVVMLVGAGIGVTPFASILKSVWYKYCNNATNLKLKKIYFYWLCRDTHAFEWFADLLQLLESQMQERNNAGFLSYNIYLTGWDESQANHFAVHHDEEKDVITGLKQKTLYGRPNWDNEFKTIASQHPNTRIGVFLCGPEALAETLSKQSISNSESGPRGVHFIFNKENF

[9] = biological target: NADPH oxidase 4 (Homo sapiens) (UniProt Q9NPH5); test: compounds shifting NOX4 Amplex Red fluorescence – cell-based, HEK293-NOX4, tetracycline-induced, NOX inhibitor project, primary screen (AID 1160); conditions: HEK293-NOX4, Amplex Red H2O2 fluorescence, 45 min; higher = more signal, called active from +8 up or from −8 down
NADPH oxidase 4 (Homo sapiens), sequence (Q9NPH5 whole entry, looked up): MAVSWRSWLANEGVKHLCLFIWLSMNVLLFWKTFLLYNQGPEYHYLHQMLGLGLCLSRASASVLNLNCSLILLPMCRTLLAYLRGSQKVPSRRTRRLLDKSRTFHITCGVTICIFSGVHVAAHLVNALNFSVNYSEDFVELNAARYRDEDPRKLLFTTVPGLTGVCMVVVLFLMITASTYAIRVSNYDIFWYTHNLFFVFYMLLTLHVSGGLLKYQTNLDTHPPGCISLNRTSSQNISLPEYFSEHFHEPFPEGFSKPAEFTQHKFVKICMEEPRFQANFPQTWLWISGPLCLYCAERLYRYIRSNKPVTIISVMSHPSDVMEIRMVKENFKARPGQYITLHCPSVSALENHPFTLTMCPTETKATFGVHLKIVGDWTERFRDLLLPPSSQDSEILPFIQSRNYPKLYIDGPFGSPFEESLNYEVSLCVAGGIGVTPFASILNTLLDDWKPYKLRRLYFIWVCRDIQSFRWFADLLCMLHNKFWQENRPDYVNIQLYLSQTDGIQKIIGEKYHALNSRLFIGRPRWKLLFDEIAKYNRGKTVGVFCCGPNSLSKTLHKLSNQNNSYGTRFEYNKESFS

[10] = biological target: NADPH oxidase 5 (Homo sapiens) (UniProt Q96PH1); test: compounds shifting NOX5 Amplex Red fluorescence – cell-based, HEK293-NOX5, NOX inhibitor project, primary screen (AID 1161); conditions: HEK293-NOX5, ionomycin, 45 min, higher = more signal
NADPH oxidase 5 (Homo sapiens), sequence (Q96PH1 whole entry, looked up): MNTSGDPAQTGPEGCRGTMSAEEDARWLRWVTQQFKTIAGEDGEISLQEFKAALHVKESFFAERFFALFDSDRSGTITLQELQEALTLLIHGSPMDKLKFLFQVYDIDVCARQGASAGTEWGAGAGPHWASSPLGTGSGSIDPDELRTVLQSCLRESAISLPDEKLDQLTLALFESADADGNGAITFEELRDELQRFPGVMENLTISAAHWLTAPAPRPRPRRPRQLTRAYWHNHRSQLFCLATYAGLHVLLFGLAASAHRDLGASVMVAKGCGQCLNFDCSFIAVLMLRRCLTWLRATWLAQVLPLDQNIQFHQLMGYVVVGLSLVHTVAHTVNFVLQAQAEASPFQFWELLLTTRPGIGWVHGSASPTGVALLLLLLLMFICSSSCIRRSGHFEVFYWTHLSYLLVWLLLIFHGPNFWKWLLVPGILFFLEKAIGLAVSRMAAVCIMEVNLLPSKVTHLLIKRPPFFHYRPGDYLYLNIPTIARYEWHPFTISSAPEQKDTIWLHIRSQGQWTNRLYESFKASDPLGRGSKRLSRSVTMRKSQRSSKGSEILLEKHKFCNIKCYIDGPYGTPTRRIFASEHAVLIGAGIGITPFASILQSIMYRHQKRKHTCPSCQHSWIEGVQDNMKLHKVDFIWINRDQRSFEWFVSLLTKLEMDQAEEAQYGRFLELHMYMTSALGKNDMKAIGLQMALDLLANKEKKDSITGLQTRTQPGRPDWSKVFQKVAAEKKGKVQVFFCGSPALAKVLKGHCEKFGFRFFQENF

[11] = compound effects on lung adenocarcinoma cell viability – A549, calcein-AM fluorescence, 48 h, basal, profiling panel (AID 1162); conditions: higher = more signal; further: test concentration not given here
[12] = compound effects on differentiated 3T3-L1 adipocyte viability – cell-based, 3T3-L1 adipocytes, calcein-AM fluorescence, 48 h, basal, profiling panel (AID 1163); conditions: 3T3-L1 adipocytes viability, higher = more signal; further: test concentration not given here
[13] = compound effects on hepatocellular carcinoma cell viability – HepG2, calcein-AM fluorescence, 48 h, basal, profiling panel (AID 1164); conditions: higher = more signal; further: test concentration not given here
[14] = compound effects on multiple myeloma cell viability – MM1S, calcein-AM fluorescence, 48 h, basal, profiling panel (AID 1165); conditions: higher = more signal; further: test concentration not given here
[15] = calcein-AM signal in unstimulated myeloma cells – cell-based, calcein-AM fluorescence, 48 h, PK04 Diversity Set, profiling panel (AID 1166); conditions: RPMI8226 myeloma viability, higher = more signal;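 further: cells grown under basal conditions without added stimulus; test concentration not given here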
[16] = JC-1 mitochondrial signal, unstimulated HepG2 cells – cell-based, JC-1 fluorescence, 24 h, 100 nL compound, profiling panel (AID 1167); conditions: HepG2 mitochondrial potential, higher = more signal; further: test concentration not given here
[17] = JC-1 mitochondrial signal, unstimulated adipocytes – cell-based, JC-1 fluorescence, 3T3-L1 adipocytes, 24 h, 100 nL compound, profiling panel (AID 1168); conditions: JC-1 mitochondrial fluorescence, higher = more signal, called active from +8 up or from −8 down; further: test concentration not given here
[18] = JC-1 mitochondrial signal, unstimulated myeloma cells – cell-based, JC-1 fluorescence, RPMI8226, 24 h, 100 nL compound, profiling panel (AID 1169); conditions: JC-1 mitochondrial potential fluorescence, higher = more signal; further: test concentration not given here
[19] = JC-1 mitochondrial signal, unstimulated MM1S myeloma – cell-based, JC-1 fluorescence, 24 h, 100 nL compound, profiling panel (AID 1170); conditions: MM1S mitochondrial potential, higher = more signal; further: test concentration not given here
[20] = resazurin metabolic signal in A549 cells – cell-based, resazurin fluorescence, 24 h, PK04 Diversity Set, profiling panel (AID 1171); conditions: A549 viability, higher = more signal, called active from +8 up or from −8 down; further: test concentration not given here

| SMILES | z-score [1] | composite z-score [2] | z-score [3] | z-score [4] | z-score [5] | z-score [6] | z-score [7] | z-score [8] | z-score [9] | z-score [10] | z-score [11] | z-score [12] | z-score [13] | z-score [14] | z-score [15] | z-score [16] | z-score [17] | z-score [18] | z-score [19] | z-score [20] |
| --- | --- | --- | --- | --- | --- | --- | --- | --- | --- | --- | --- | --- | --- | --- | --- | --- | --- | --- | --- | --- |
| Cc1ccc(S(=O)(=O)OC[C@H]2CN3[C@H](c4ccc(Br)cc4)[C@@H](C)CC[C@H]3C(=O)O2)cc1 | 0.399 (inactive) | -0.0501 | 3.18 (inactive) | 0.57 (inactive) | 0.896 (inactive) | 0.761 (inactive) | 0.0084 | 0.407 (inactive) | 0.484 (inactive) | -0.632 | 0.602 | -0.744 | 0.62 | -0.0638 | -0.75 | 0.914 | 0.555 (inactive) | -0.103 | 0.222 | 0.683 (inactive) |
| O=C1C2=CC[C@H]3C(=O)N(c4cccc(Oc5ccccc5)c4)C(=O)[C@H]3[C@H]2[C@H](O)[C@@H]2O[C@H]12 | -0.462 (inactive) | -0.103 | -0.0001 (inactive) | -0.295 (inactive) | -0.081 (inactive) | 0.157 (inactive) | -0.194 | 0.042 (inactive) | 0.605 (inactive) | 0.4 | -1.07 | -0.0208 | -3.98 | -3.09 | -3.84 | -0.778 | -0.298 (inactive) | -1.05 | -3.02 | -1.35 (inactive) |
| COCCNC(=O)OCC1CCCC2(CC(OC(=O)NCc3ccc4c(c3)OCO4)CC(CCC(=O)N[C@@H](C)C(=O)OC)O2)O1 (stereo not given in full) | -0.982 (inactive) | 0.0341 | -1.19 (inactive) | 0.276 (inactive) | 0.0971 (inactive) | 0.296 (inactive) | -0.472 | 1.1 (inactive) | 1.29 (inactive) | 0.89 | 0.122 | -0.0741 | -1.29 | 0.463 | -2.51 | -0.802 | -0.628 (inactive) | 0.934 | -0.318 | 1.66 (inactive) |
| Cc1ccc(S(=O)(=O)n2c3ccccc3c3nnc(C(=O)c4ccccc4)nc32)cc1 | 1.04 (inactive) | -0.179 | 4.4 (inactive) | 0.266 (inactive) | -0.0784 (inactive) | 0.421 (inactive) | 0.479 | -0.0413 (inactive) | 0.179 (inactive) | -0.341 | 1.8 | 0.294 | -0.284 | -0.377 | 0.271 | -2.96 | 0.839 (inactive) | -0.248 | -0.956 | -0.721 (inactive) |
